From PubChem BioAssay (NCI) come the findings set out here.

Compounds without any hit were thinned out: in the full panel of roughly 79,000, 15% have a hit. Values without a mark were called inactive. Activity calls are given as the source filed them. No stated cut-off is given here; in the data, active means growth inhibition above about 70%; inactive means the rest.

A short description of the first experiment: NCI Yeast Anticancer Drug Screen. Data for the mec2-1 strain (AID 157). The conditions noted are these: S. cerevisiae mec2-1 strain, at 5.0 µM (retest, dose inferred, filed as 0.5), stronger effect = higher value. The method, boiled down:
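Readout is yeast growth inhibition, normalised to vehicle-treated controls, in the mec2-1 strain exposed to compound.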
Regarding `O=[n+]1c2c(n([O-])c3ccc4ccccc4c31)-c1cccc3cccc-2c13`, the growth inhibition was -1%.

Take `COc1ccc(C(=O)Cc2ccc(Cl)cc2)cc1OC`: the growth inhibition is -7%.

On to `CCN(CC)CCC(=O)c1ccc(Oc2ccc(C)cc2)cc1`, for which the growth inhibition was 6%.

`BrC(Br)=C1C(=C(Br)Br)C(Br)C1Br` (stereo not given): the growth inhibition is -10%.

Consider `O=C(O)C(Cc1cc(I)c(O)c(I)c1)c1ccccc1` (stereo not given), for which the growth inhibition was -1%.

For the compound `CC1(C)OC2C(COC(c3ccccc3)(c3ccccc3)c3ccccc3)OC(n3ccc(=O)[nH]c3=O)C2O1` (stereo not given), the growth inhibition is 35%.

As for `Clc1ccc(C2=CCN3CC=C(c4ccc(Cl)cc4)C23)cc1`, the growth inhibition was 1%.

For `Nc1ccc([N+](=O)[O-])cc1Nc1c2ccccc2nc2ccccc12`, the growth inhibition was 2%.

Turning to `COc1c2c3c(ccnc3c3ccccc13)C(=O)N2C`, the growth inhibition is 15%.

As to `O=C1/C(=C/c2ccc([N+](=O)[O-])cc2)CNC/C1=C\c1ccc([N+](=O)[O-])cc1`, the growth inhibition was 87% (active).

Regarding `Clc1ccc(-c2nnn3ccccc23)cc1`, the growth inhibition was 12%.

As to `O=Cc1ccc([N+](=O)[O-])o1`, the growth inhibition was 7%.

Turning to `CN(C)Cc1cc(C(C)(C)C)cc(C2CCCCC2)c1O`, the growth inhibition was -9%.

In the case of `COc1ccc2c(c1)CN([C@@H](C)[C@H]1CC[C@H]3[C@@H]4CC[C@H]5C[C@@H](O)CC[C@]5(C)[C@H]4CC[C@]13C)CO2`, the growth inhibition is 59%.

Regarding `FC(F)(F)c1ccc(NC(=S)SCc2ccc3c(c2)OCO3)cc1`, the growth inhibition was -5%.

Take `Nc1cc(F)c2c(c1F)C(=O)c1cc(F)ccc1-2`: the growth inhibition was 13%.

Take `CC12CCCCC1CCC(Br)C2=O` (stereo not given): the growth inhibition was -40%.

Consider `CC(C)c1cc(O)c(C(C)(C)C)cc1Cl`, for which the growth inhibition was 2%.

`CCCOC(=O)CCCC(=O)N(CC)CC`: the growth inhibition is 0%.

Consider `CCOC(=O)c1cc(Cc2ccccc2)c(=O)n(C)c1-c1ccccc1`, for which the growth inhibition was -3%.

As for `COS(=O)c1cc(Cl)cc(Cl)c1OC(=O)CSSCC(=O)Oc1c(Cl)cc(Cl)cc1S(=O)OC` (stereo not given), the growth inhibition is 85% (active).

For the compound `ICCCCSc1cc(-c2ccccc2)[o+]c2ccccc12`, the growth inhibition was 10%.

On to `Nc1cc(Cl)c2c(c1)Cc1ccccc1-2`, for which the growth inhibition was 2%.

Consider `Cc1ccc(S(=O)(=O)NCCSSCCNS(=O)(=O)c2ccc(C)cc2)cc1`, for which the growth inhibition was -3%.

Turning to `OC(Cc1cccnc1)(c1ccccc1)c1ccc(Cl)cc1` (stereo not given), the growth inhibition was -3%.

On to `Cc1ccc(C2=CC(=O)/C(=C\C(=O)c3ccc(Cl)cc3)O2)cc1`, for which the growth inhibition was 28%.

Consider `O=C(Nc1ncnc2c1ncn2C1CC(O)C(CO)O1)c1ccccc1` (stereo not given), for which the growth inhibition is -2%.

`O=C1CSC(=S)N1c1ccc(F)cc1F`: the growth inhibition is -2%.

Take `CCCOC(=O)C(Br)C(Br)C(=O)OCCC` (stereo not given): the growth inhibition was 57%.

On to `c1ccc2nc3[nH]c4ccccc4c3cc2c1`, for which the growth inhibition is 18%.

`O=S(=O)(c1ccc(NC(=S)NCc2ccncc2)cc1)N1CCCCC1`: the growth inhibition is -11%.

Turning to `Nc1ccccc1Sc1ccccc1`, the growth inhibition is 26%.

In the case of `CCC(Cl)COP(=O)(OCC(Cl)CC)OC(c1ccc(Cl)c(Cl)c1)P(=O)(OCC(Cl)CC)OCC(Cl)CC` (stereo not given), the growth inhibition is 14%.

Take `O=C(O)/C=C\c1cc2ccccc2c2ccccc12`: the growth inhibition was -11%.

With `COC(=O)C1C2CC3c4[nH]c5cc(OC)c(Br)cc5c4CCN3CC2CC(OC(=O)c2cc(OC)c(OC)c(OC)c2)C1OC` (stereo not given), the growth inhibition was -4%.

For `Cc1c2ccnc(-c3ccc(F)cc3)c2cc2c1[nH]c1ccccc12`, the growth inhibition is -14%.

As for `COc1cc2cc[n+]3c4ccc([N+](=O)[O-])cc4ccc3c2cc1OC`, the growth inhibition was 14%.

In the case of `CCCCCCCCC1N(C)CCCN1C`, the growth inhibition is -51%.

With `CC1(C)OC2C(COC(c3ccccc3)(c3ccccc3)c3ccccc3)OC(n3cnc4c(=O)[nH]cnc43)C2O1` (stereo not given), the growth inhibition is 62%.

As to `COc1cccc2c1C(=O)c1c(O)c3c(c(O)c1C2=O)C[C@@](O)(C(=O)CO)C[C@@H]3OC1CC(N(C)C)C(O)C(C)O1` (stereo not given in full), the growth inhibition was 96% (active).

Staying with this experiment, now noted: S. cerevisiae mec2-1 strain, at 50.0 µM (retest, dose inferred, filed as 5.0), stronger effect = higher value.
For the compound `O=[n+]1c2c(n([O-])c3ccc4ccccc4c31)-c1cccc3cccc-2c13`, the growth inhibition is -3%.

For `COc1ccc(C(=O)Cc2ccc(Cl)cc2)cc1OC`, the growth inhibition is -13%.

Regarding `CCN(CC)CCC(=O)c1ccc(Oc2ccc(C)cc2)cc1`, the growth inhibition was 36%.

For `BrC(Br)=C1C(=C(Br)Br)C(Br)C1Br` (stereo not given), the growth inhibition is 59%.

As to `O=C(O)C(Cc1cc(I)c(O)c(I)c1)c1ccccc1` (stereo not given), the growth inhibition was 34%.

With `CC1(C)OC2C(COC(c3ccccc3)(c3ccccc3)c3ccccc3)OC(n3ccc(=O)[nH]c3=O)C2O1` (stereo not given), the growth inhibition is 96% (active).

Take `Clc1ccc(C2=CCN3CC=C(c4ccc(Cl)cc4)C23)cc1`: the growth inhibition was 42%.

Regarding `Nc1ccc([N+](=O)[O-])cc1Nc1c2ccccc2nc2ccccc12`, the growth inhibition was 5%.

Regarding `COc1c2c3c(ccnc3c3ccccc13)C(=O)N2C`, the growth inhibition is 72% (active).

Regarding `O=C1/C(=C/c2ccc([N+](=O)[O-])cc2)CNC/C1=C\c1ccc([N+](=O)[O-])cc1`, the growth inhibition was 99% (active).

As to `Clc1ccc(-c2nnn3ccccc23)cc1`, the growth inhibition is 9%.

As to `O=Cc1ccc([N+](=O)[O-])o1`, the growth inhibition was 99% (active).

As for `CN(C)Cc1cc(C(C)(C)C)cc(C2CCCCC2)c1O`, the growth inhibition is 66%.

For `COc1ccc2c(c1)CN([C@@H](C)[C@H]1CC[C@H]3[C@@H]4CC[C@H]5C[C@@H](O)CC[C@]5(C)[C@H]4CC[C@]13C)CO2`, the growth inhibition is 99% (active).

Regarding `FC(F)(F)c1ccc(NC(=S)SCc2ccc3c(c2)OCO3)cc1`, the growth inhibition is -1%.

`Nc1cc(F)c2c(c1F)C(=O)c1cc(F)ccc1-2`: the growth inhibition was 70% (active).

In the case of `CC12CCCCC1CCC(Br)C2=O` (stereo not given), the growth inhibition was -18%.

In the case of `CC(C)c1cc(O)c(C(C)(C)C)cc1Cl`, the growth inhibition was 38%.

`CCCOC(=O)CCCC(=O)N(CC)CC`: the growth inhibition is 1%.

Consider `CCOC(=O)c1cc(Cc2ccccc2)c(=O)n(C)c1-c1ccccc1`, for which the growth inhibition was 83% (active).

For `COS(=O)c1cc(Cl)cc(Cl)c1OC(=O)CSSCC(=O)Oc1c(Cl)cc(Cl)cc1S(=O)OC` (stereo not given), the growth inhibition was 99% (active).

As for `ICCCCSc1cc(-c2ccccc2)[o+]c2ccccc12`, the growth inhibition was 51%.

As for `Nc1cc(Cl)c2c(c1)Cc1ccccc1-2`, the growth inhibition was 95% (active).

Take `Cc1ccc(S(=O)(=O)NCCSSCCNS(=O)(=O)c2ccc(C)cc2)cc1`: the growth inhibition was 97% (active).

`OC(Cc1cccnc1)(c1ccccc1)c1ccc(Cl)cc1` (stereo not given): the growth inhibition is 80% (active).

Regarding `Cc1ccc(C2=CC(=O)/C(=C\C(=O)c3ccc(Cl)cc3)O2)cc1`, the growth inhibition is 28%.

For `O=C(Nc1ncnc2c1ncn2C1CC(O)C(CO)O1)c1ccccc1` (stereo not given), the growth inhibition is 0%.

`O=C1CSC(=S)N1c1ccc(F)cc1F`: the growth inhibition was 82% (active).

In the case of `CCCOC(=O)C(Br)C(Br)C(=O)OCCC` (stereo not given), the growth inhibition was 98% (active).

As to `c1ccc2nc3[nH]c4ccccc4c3cc2c1`, the growth inhibition was 52%.

On to `O=S(=O)(c1ccc(NC(=S)NCc2ccncc2)cc1)N1CCCCC1`, for which the growth inhibition is -43%.

Take `Nc1ccccc1Sc1ccccc1`: the growth inhibition was 61%.

Turning to `CCC(Cl)COP(=O)(OCC(Cl)CC)OC(c1ccc(Cl)c(Cl)c1)P(=O)(OCC(Cl)CC)OCC(Cl)CC` (stereo not given), the growth inhibition was 11%.

`O=C(O)/C=C\c1cc2ccccc2c2ccccc12`: the growth inhibition is 99% (active).

Regarding `COC(=O)C1C2CC3c4[nH]c5cc(OC)c(Br)cc5c4CCN3CC2CC(OC(=O)c2cc(OC)c(OC)c(OC)c2)C1OC` (stereo not given), the growth inhibition was 74% (active).

With `Cc1c2ccnc(-c3ccc(F)cc3)c2cc2c1[nH]c1ccccc12`, the growth inhibition is 15%.

As for `COc1cc2cc[n+]3c4ccc([N+](=O)[O-])cc4ccc3c2cc1OC`, the growth inhibition was 73% (active).

With `CCCCCCCCC1N(C)CCCN1C`, the growth inhibition was 98% (active).

Turning to `CC1(C)OC2C(COC(c3ccccc3)(c3ccccc3)c3ccccc3)OC(n3cnc4c(=O)[nH]cnc43)C2O1` (stereo not given), the growth inhibition is 99% (active).

`COc1cccc2c1C(=O)c1c(O)c3c(c(O)c1C2=O)C[C@@](O)(C(=O)CO)C[C@@H]3OC1CC(N(C)C)C(O)C(C)O1` (stereo not given in full): the growth inhibition is 97% (active).
